Inconclusive results are not listed. Values without a mark were called inactive. Calls of active or inactive are those of the source. The call rests on the fitted dose curve; in most records, active means well fitted cell-killing curve with a large enough effect; inconclusive means small, poorly fitted or top-dose-only effect; inactive means flat fitted curve, though single readings scatter.

The nature of the assay: Cellular viability qHTS for adrenocortical cancer (ACC) cell line NCI-H295R (AID 1963990). Further: nearly all actives have a fitted effect of over 60% in size.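 On activity change, negative = viability loss: 0% = DMSO only wells and -100% = full killing with cytotoxic reference compound.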 Particulars: CellTiter-Glo ATP luminescence, 48 h; series mostly up to 46.1 µM; activity change, negative = viability loss: at the top concentration. The procedure, abridged: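 CellTiter-Glo ATP luminescence, read 48 h after compound addition, measured viability of NCI-H295R adrenocortical cells grown serum-free with ITS. Final concentrations spanned up to 46 uM. Data normalized to DMSO and doxorubicin, fitted for IC50 and maximal response.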
On to `NCCNCCNCCNCCN`, for which the activity change, negative = viability loss is 1% [at 9.17 µM]. Still for that read-out and setting: to `CN(C)CCN(Cc1cccs1)c1ccccn1` belongs -7.54%; to `CCCCNc1ncc(-c2ccc(CN3CCOCC3)cn2)c(NC2CCC(O)CC2)n1` (configuration not stated), -36.4% [at 20 µM].

Take `COc1cc2ncnc(Nc3ccc(F)c(Cl)c3)c2cc1NC(=O)/C=C/CN1CCCCC1`: the Potency is 4.47 µM (active).

As to `CC(C)C(=O)c1c(C(C)C)nn2ccccc12`, the “activity change, negative = viability loss” value is 4.87%.

For the compound `CN(C)C(=O)Oc1cccc([N+](C)(C)C)c1`, the “activity change, negative = viability loss” value is -10.3%. Still for that read-out and setting: as for `CC(=O)Nc1ccc(S(=O)(=O)Nc2cc(C)on2)cc1`, the figure is -8.59%. As for `CCCNC(C)C(=O)Nc1ccccc1C` (configuration not stated), the “activity change, negative = viability loss” value was -12.4%.

Regarding `CNC[C@H](O)c1cccc(O)c1`, the “activity change, negative = viability loss” value is -31.4%. On the same count and under the same terms, to `CCn1cc(C(=O)O)c(=O)c2cnc(N3CCNCC3)nc21` belongs 2.82%. Still for that read-out and setting: to `COc1ccc(C(=O)NCc2ccc(OCCN(C)C)cc2)cc1OC` belongs -1%.

Consider `COC(=O)c1cc(Cl)c(NC(C)=O)cc1OC`, for which the “activity change, negative = viability loss” value was -13.6%.

These data come from PubChem BioAssay (NCATS).
